Compound activity (PubChem BioAssay)
HepG2 tox – qHTS for Inhibitors of TGF-b: Cytotox Counterscreen | 410,000 tested, 0.76% active | HepG2 CAGA-GFP viability, ATP luminescence, 18 h | Potency, µM (series often up to 46.1 µM), without a hit: at the top dose activity change, negative = cytotoxicity, actives largely listed as cytotoxic; also: potency is read from the fitted curve at half-maximal effect
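HepG2 CAGA-GFP cells (1000/well, DMEM with 1% FBS) received compound, then TGF-beta at 500 pg/mL final, and were incubated 18 hours at 37 degrees C. Viability was read by CellTiter-Glo luminescence. Media-only wells were set as complete cell-killing and DMSO as no toxicity.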
HT1080 IDH1KD tx – qHTS for induction of synthetic lethality in tumor cells producing 2HG: qHTS for the HT-1080-IDH1KD cell line | Potency, µM (top dose mostly 46.1 µM), without a hit: at the highest dose activity, negative = toxicity, usual class: cytotoxic | 360,000 tested, 2% active | HT-1080 IDH1 knockdown viability, ATP luminescence, 48 h | AID 686971, 2013;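 also: potency is read from the fitted curve at half-maximal effect; 0% = DMSO wells and -100% = cell-free medium wells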
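Knockdown cells (IDH1KD HT-1080) received compounds 2 h after plating at 750 cells/well and were kept 48 h at 37 °C in 5% FBS RPMI. A CellTiter-Glo luminescence read gave % activity for curve fitting.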
TGFb SMAD3 inh – qHTS for Inhibitors of TGF-b; HepG2 CAGA-GFP TGF-b/SMAD3 reporter, GFP fluorescence, 18 h; TGF-beta stimulated, 500 pg/mL final; Potency, µM (top dose mostly 46.1 µM), without a hit: top-dose activity, negative = inhibition, most hits filed as inhibitors; 410,000 tested, 1.2% active; also: potency is read from the fitted curve at half-maximal effect; % is scaled to controls: 0 for no effect and ±100 for the full control effect; nearly all actives have a fitted effect of over 65% in size
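HEPG2 CAGA-GFP reporter cells (1000/well, DMEM with 1% FBS) received compounds, then recombinant TGF-beta at 500 pg/mL final for 18 hours at 37 degrees C. Per-cell GFP summed per well was normalised to unstimulated and stimulated DMSO controls before curve fitting.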
IL1B secr inh – qHTS for Inhibitors of Inflammasome Signaling: IL-1-beta AlphaLISA Primary Screen. THP-1 LPS/ATP IL-1B secretion, AlphaLISA, 16 h; active compounds read low. activity change, % at 57.5 µM. 360,000 tested, 4.7% active. AID 743279, 2014; in the data active = activity change below about -50%; inconclusive = mostly about -30% to -49%; also: % is scaled to controls: 0 for no effect and ±100 for the full control effect
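Secreted IL-1B measured by AlphaLISA bead assay after 16 h compound exposure of THP-1 cells; compounds (final up to 57.5 uM) added 1 h before LPS (250 ng/mL) and ATP (1.25 mM) stimulation; lower signal means less secretion.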
HT1080-NT tox – qHTS for induction of synthetic lethality in tumor cells producing 2HG: qHTS for the HT-1080-NT fibrosarcoma cell line; 360,000 tested, 1.6% active; HT-1080-NT fibrosarcoma viability, CellTiter-Glo ATP luminescence, 48 h; Potency, µM (doses to about 46.1 µM), inactives show at the highest dose activity, negative = less viability, hits mostly cytotoxic;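 also: NT is the 2HG producing partner of a matched IDH1 knockdown line; potency is read from the fitted curve at half-maximal effect; 0% = DMSO-treated cells and -100% = media-only wells without cells; nearly all actives have a fitted effect of over 55% in size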
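750 cells/well, RPMI + 5% FBS; 2 h settle, compound pin-transfer, 48 h at 37 degrees C. CellTiter-Glo 10 min RT, luminescence. Normalized to DMSO and media-only wells.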
Giardia killer – Small Molecules that selectively kill Giardia lamblia: qHTS | Giardia lamblia trophozoite viability | 340,000 tested, 0.15% active | activity change, % at 7.66 µM, hits read low; in the data active = activity change below about -80%; inconclusive = between about -30% and that limit;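 also: parasites exposed to compound for two days anaerobically before the ATP read; % is scaled to controls: 0 for no effect and ±100 for the full control effect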
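ATP-content bioluminescence gauges trophozoite survival. Cells (100/well) receive compound and incubate anaerobically for 48 hrs at 37 deg C; detection reagent follows for 15-30 min at room temperature.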
The depositor's hits bear a star; ? = inconclusive; · = not tested or not shown; ! = not active in a repeat. Rows were chosen to be rich in hits. Some 6.5% of all compounds tested hit in one or more screens of this group. Unless noted, calls follow the shape of the dose curve; as a rule, active = well fitted curve in the direction sought with a large enough effect; inconclusive = small, poorly fitted or top-dose-only effect, or another doubt; inactive = no such curve, though single readings can be large; an effect the other way counts as inactive or inconclusive.

SMILES	HepG2 tox	HT1080 IDH1KD tx	TGFb SMAD3 inh	IL1B secr inh	HT1080-NT tox	Giardia killer
CCOC(=O)c1ccc(N2C(=O)Cc3cc(OCC)c(OCC)cc3C2c2ccccc2)cc1 (stereo unspecified)	11.0%	·	?	·	·	·
CCOC(=O)c1nnn(CC(=O)NC(=O)Nc2cccc(CC)c2)c1C(=O)OCC	11.2µM*!	4.4%	?	6.7	-0.9%	-13.9
Cc1ccc(S(=O)(=O)NCc2ccc(C(=O)NCCCN3CCC(Cc4ccccc4)CC3)cc2)cc1	-32.9%	?	-23.7%	-64.6*	?	-1.5
COc1cc(-c2cc3nc(NCCOc4ccccc4)ccn3n2)cc(OC)c1OC	-48.1%	9.2µM*	?	12.0	20.6µM*	·
CCN(C(=O)COc1ccc(C)cc1OC)c1cccc2ccccc12	-6.3%	?	?	-6.6	-21.3%	-3.2
CCCC(=O)NC(c1ccc(Cl)cc1Cl)c1ccc2cccnc2c1O (stereo unspecified)	-17.5%	8.2µM*	?	124.1	?	-9.3
Cc1ccc(C)c(S(=O)(=O)NCc2ccc(C(=O)N3CCN(c4ccccc4)CC3)cc2)c1	-3.8%	-5.2%	47.0%	-62.8*	-1.9%	16.2
O=C(NC(Cc1ccccc1)c1ccc2c(c1)OCCCO2)c1ccc(F)cc1 (stereo unspecified)	9.6%	?	-0.9%	-3.7	-28.6%	13.5
O=S(=O)(NCc1csc(-c2cccs2)n1)c1cccc(C(F)(F)F)c1	-96.8%	-1.8%	15.8µM*	23.7	-0.5%	-1.0
C[C@@H]1NC(=O)[C@@]2(C)[C@@H](c3ccccc3)[C@H]3COc4ccc(Cl)cc4[C@@H]3N2C1=O	-0.6%	9.8%	?	9.7	0.5%	-7.4
Cc1ccc(-c2csc(NC(=O)CSc3nnc4c(n3)[nH]c3ccccc34)n2)cc1	16.8%	20.6µM*	-11.4%	-5.0	18.4µM*	-2.1
O=S1(=O)CC(N2CCCCC2)CN1Cc1cn(Cc2ccc(C(F)(F)F)cc2)nn1 (stereo unspecified)	·	4.3%	·	4.7	4.7%	·
Cc1nc(C(F)(F)F)ccc1C(=O)N1CCC1(C)C(=O)NS(=O)(=O)c1ccc(Cl)cc1 (stereo unspecified)	-7.6%	6.1%	1.6%	13.7	19.9%	·
CCCCCN(C(=O)CCC(=O)OCCOc1ccccc1)c1c(N)n(CCCC)c(=O)[nH]c1=O	-3.2%	-0.9%	-5.8%	-1.0	1.3%	6.0
Cn1nnnc1Sc1ncnc2scc(-c3ccccc3Cl)c12	2.5%	·	?	·	·	11.6
COc1cccc2c1OCC(CN1CCN(Cc3ccccc3)C(CCO)C1)=C2 (stereo unspecified)	-12.5%	-4.7%	-17.0%	2.9	-0.9%	3.8
CCNC(=S)N/N=C/c1cc(Br)cc(Br)c1OC	-18.8%	3.98µM*	1.0%	0.0	4.47µM*	7.7
C=CCCC(=O)Nc1nc(C)c(-c2csc(Nc3cc(OC)ccc3OC)n2)s1	0.4%	7.31µM*	?	-3.3	7.31µM*	-3.0
COCCCNc1ccn2nc(-c3ccc(OCCN4CCOCC4)cc3)cc2n1	-10.6%	21.1%	9.1%	-22.5	15.3%	·
